# Records with an inconclusive call do not appear. A call without a number means that no potency is given here. Active and inactive are the calls of the source. The call rests on the fitted dose curve.
# Target: Beta-2 adrenergic receptor (Homo sapiens) (UniProt P07550)
# Experiment: Adrenergic beta2 receptor (ADRB2) small molecule antagonists, cell-based qHTS assay (AID 1963592); further: nearly all actives have a fitted effect of over 50% in size
# Conditions: CHO-ADRB2 cells, isoproterenol-stimulated cAMP HTRF ratio, 0.5 h; series mostly up to 92.4 µM
# Description: U.S. Tox21 Program National Center for Advancing Translational Sciences [NCATS] Division of Preclinical Innovation [DPI] U.S. Environmental Protection Agency [EPA] National Institutes of Environmental Health Sciences [NIEHS] National Toxicology Program [NTP] U.S. Food and Drug Administration [FDA] Tox21 Assay Overview: Beta adrenergic receptors (Beta-ARs) belong to the G-protein coupled receptor (GPCR) superfamily, includes three subtypes - beta1, beta2, and beta3. Beta1-AR is the predominant receptor subtype expressed in the heart, and beta2-AR is expressed in the kidney, lung, blood vessel and in the heart, and beta3 is found in the adipocytes. Beta1 and 2 ARs couple to Gs protein and elevate cyclic adenosine mono phosphate (cAMP), which activates protein kinase A and leads to the downstream signaling responsible for the physiological actions. Beta-AR agonists or antagonists are the most prescribed therapeutic agents for heart failure and asthma, and these were one of the first target receptors for the rational drug design. Tox21 10K compound library was screened using the cAMP-Gs dynamic assay (Cisbio Bioassays, Shelton, CT) to identify agonists/antagonists of the Gs-coupled human adrenergic, beta2 receptor (ADRB2) in the CHO-ADRB2 cell line (Codex BioSolutions, Inc. Gaithersburg, MD), which stably over-expresses ADRB2. The principle of cAMP-Gs dynamic assay is based on HTRF technology, which facilitates the fluorescence resonance energy transfer (FRET) between donor Europium cryptate and acceptor d2-labeled cAMP. The cAMP generated within cells competes with the red acceptor, d2-labled cAMP, for binding to the monoclonal anti-cAMP-cryptate (Europium donor). An increase in intracellular cAMP leads to the disruption of FRET signal, and the signal is inversely proportional to the cAMP concentration. Propranolol HCl (Sigma-Aldrich, St. Louis, MO) was used as a positive control in the screening.
# Tox21 Assay Protocol Summary: CHO-ADRB2 cells were dispensed at 1,000/well in 4uL assay medium into white/solid 1536-well plates (Greiner Bio-One North America Inc., Monroe, NC) using a Multidrop Combi dispenser (ThermoFisher Scientific, Waltham, MA). The assay plates were incubated at 37C and 5% CO2 for an overnight (18-20hr). Then positive control and test compounds dissolved in DMSO were transferred to the assay plates at 23nL using a Pintool station (Wako, San Diego, CA). Following the compound and positive control transfer, 1uL agonist-stimulation mix containing 1nM Isoproterenol HCl, 100uM IBMX and 25uM Ro-20-1724 was added to each well of the assay plates using BioRAPTR Flying Reagent Dispenser (FRD, Beckman Coulter, Brea, CA). The assay plates were incubated at room temperature for 0.5hr. Then 2.5ul each d2-labled cAMP and anti-cAMP-cryptate solutions were added separately to each well of the assay plates using an FRD and the assay plates were incubated at room temperature for 1hr. The fluorescence signal was measured at two different wavelengths (665nm and 615nm) using an Envision plate reader (Perkin Elmer, Shelton, CT). Data were expressed as the ratio of 665 nm/615 nm.
# Chain of Beta-2 adrenergic receptor (Homo sapiens) (P07550 whole entry, looked up): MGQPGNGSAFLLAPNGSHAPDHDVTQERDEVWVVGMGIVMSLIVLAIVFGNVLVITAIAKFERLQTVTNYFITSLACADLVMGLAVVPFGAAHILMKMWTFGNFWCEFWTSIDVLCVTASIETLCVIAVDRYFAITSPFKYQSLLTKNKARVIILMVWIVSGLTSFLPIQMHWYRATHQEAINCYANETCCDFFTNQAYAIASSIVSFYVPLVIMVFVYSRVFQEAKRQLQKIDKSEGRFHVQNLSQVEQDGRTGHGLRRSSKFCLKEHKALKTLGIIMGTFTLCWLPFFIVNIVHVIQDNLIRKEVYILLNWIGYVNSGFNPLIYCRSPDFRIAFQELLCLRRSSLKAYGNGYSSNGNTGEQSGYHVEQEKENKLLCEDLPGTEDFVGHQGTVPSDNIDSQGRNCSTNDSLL
Compound,Potency,"activity change, negative = inhibition"
OCC(O)c1ccccc1 (stereo not given),inactive,–
CC(=O)OCC(=O)[C@@]1(OC(C)=O)[C@@H](C)C[C@H]2[C@@H]3C[C@H](F)C4=CC(=O)C=C[C@]4(C)[C@@]3(F)[C@@H](O)C[C@@]21C,inactive,–
CC(=O)O[C@@H]1CC2CCC1(C)C2(C)C (stereo not given in full),inactive,–
O=C(O)CCN(C1(C(=O)NO)CCCC1)S(=O)(=O)c1ccc(Oc2ccc(F)cc2)cc1,inactive,–
ClC(Cl)(Br)Br,inactive,–
CCCCCCCC(=O)OCC,inactive,–
O=C1c2ccccc2C(=O)C1c1nc2ccccc2c(Br)c1O,inactive,–
CC(C)(O)c1coc(S(=O)(=O)NC(=O)Nc2c3c(cc4c2CCC4)CCC3)c1,inactive,–
Cc1cnc(NS(=O)(=O)c2ccc(N)cc2)nc1,inactive,–
CCOC(=O)c1ccc(NC(=O)CN2CCCCC2)cc1,inactive,–
CCCCCCCCCCCCCCCCC(=O)O,inactive,–
C=COCC(C)C,inactive,–
CN(C)CCN(Cc1ccc(Cl)cc1)c1ccccn1,inactive,–
NC[C@H]1O[C@H](O[C@H]2[C@H](O[C@@H]3O[C@H](CO)[C@@H](O)[C@H]3O)C(O)[C@H](N)C[C@@H]2N)[C@H](N)[C@@H](O)[C@@H]1O (stereo not given in full),–,7.44% [at 8.39 µM] (inactive)
O=c1c(O)c(-c2ccc(O)cc2O)oc2cc(O)cc(O)c12,inactive,–
CC(C)(Sc1cc(C(C)(C)C)c(O)c(C(C)(C)C)c1)Sc1cc(C(C)(C)C)c(O)c(C(C)(C)C)c1,inactive,–
CCC(=O)O[C@]1(C(=O)SCF)[C@H](C)C[C@H]2[C@@H]3C[C@H](F)C4=CC(=O)C=C[C@]4(C)[C@@]3(F)[C@@H](O)C[C@@]21C,inactive,–
Cc1cc(NC(=O)C2=C(O)c3ccccc3S(=O)(=O)N2C)no1,inactive,–
O=C1OCCN1/N=C/c1ccc([N+](=O)[O-])o1,inactive,–
CC/C=C(\C)C=O,inactive,–

Compound,Potency,"activity change, negative = inhibition"
CCc1ccc(C(=O)C(C)CN2CCCCC2)cc1 (stereo not given),inactive,–
CC(=O)Nc1cccc(C)c1,inactive,–
CCc1cccc(CC)c1NC(=O)CN(CC(=O)O)CC(=O)O,inactive,–
CS(=O)(=O)c1ccc(-c2cn3ccccc3n2)cc1,inactive,–
O=C(Nc1cccc2c(=O)cc(-c3nn[nH]n3)oc12)c1ccc(OCCCCc2ccccc2)cc1,inactive,–
CC(C)Nc1cccnc1N1CCN(C(=O)c2cc3cc(NS(C)(=O)=O)ccc3[nH]2)CC1,inactive,–
O=CN1CCCCC1,inactive,–
CC(C(=O)O)c1ccc(C(=O)c2ccccc2)s1 (stereo not given),inactive,–
COc1ccc(OC)c(OC)c1,inactive,–
O=C(CCBr)N1CCN(C(=O)CCBr)CC1,inactive,–
OCC(CBr)(CBr)CBr,inactive,–
O=CC(=O)c1ccccc1,inactive,–
CCCCCCCCCC=O,inactive,–
CCCCC(CC)COC(=O)COc1ccc(Cl)cc1C (stereo not given),inactive,–
Cc1ccc(N(CCO)CCO)cc1,inactive,–
Cc1cc(C)c(NC(=O)CN(CC(=O)O)CC(=O)O)c(C)c1Br,inactive,–
O=C(Nc1ccccc1)c1cc([N+](=O)[O-])ccc1Cl,inactive,–
Cc1ncc(CO)c(C=O)c1O,inactive,–
CN1CCN(C2Cc3ccccc3Sc3ccc(Cl)cc32)CC1 (stereo not given),inactive,–
CC(C)=CCC/C(C)=C/CC/C(C)=C/C(=O)OCC(=O)[C@@]1(O)CC[C@H]2[C@@H]3CCC4=CC(=O)C=C[C@]4(C)[C@H]3[C@@H](O)C[C@@]21C,inactive,–

# Reference: PubChem BioAssay (Tox21)
